Experimental data: PubChem BioAssay (NCATS)
Records with an inconclusive call do not appear. Activity calls are given as the source filed them. Unless noted, calls follow the shape of the dose curve; as a rule, active = well fitted curve in the direction sought with a large enough effect; inconclusive = small, poorly fitted or top-dose-only effect, or another doubt; inactive = no such curve, though single readings can be large; an effect the other way counts as inactive or inconclusive.

Tests used:
[1] = qHTS for Inhibitors of Plasmodium falciparum (DD2) proliferation (AID 504314);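 also: parasite DNA measured by SYBR Green fluorescence after red cell lysis; plate controls were DMSO vehicle for no effect and artemisinin wells for full effect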
Outline: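 SYBR Green growth assay: 72 h compound exposure of infected red cells (2.5% hematocrit, 0.3% parasitemia), then lysis and overnight dye staining, fluorescence 485/535 nm. Values scaled between DMSO and 0.29 uM artemisinin controls.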

[2] = qHTS for Inhibitors of Plasmodium falciparum (GB4) proliferation (AID 504315);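 also: 0% = DMSO vehicle and -100% = 0.29 µM artemisinin control; nearly all actives have a fitted effect of over 50% in size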
Outline: (§1)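 Parasite growth measured as SYBR Green DNA fluorescence (ex 485, em 535 nm) after overnight lysis following 72 h culture at 37 °C, 0.3% parasitemia, 2.5% hematocrit. Values normalized against DMSO and 0.29 uM artemisinin controls, with plate-stack correction.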

[3] = qHTS for Inhibitors of Plasmodium falciparum (CP250) proliferation (AID 504320);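 also: plate controls were DMSO vehicle for no effect and 0.29 µM artemisinin control for full effect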
Outline: as §1

[4] = target: Atrial natriuretic peptide receptor 1 (Homo sapiens) (UniProt P16066); assay: Natriuretic polypeptide receptor (hNpr1) antagonism - Pilot CMLD screen (AID 1347052; calls by dose curve;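 also: HEK293 cells with hNpr1 stimulated by hNppA peptide at 0.1 nM; cGMP level read as GloSensor luciferase luminescence after agonist stimulation; series mostly up to about 9.2 µM; % is scaled to controls: 0 for no effect and ±100 for the full control effect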)
Sequence of Atrial natriuretic peptide receptor 1 (Homo sapiens) (P16066 whole entry, looked up): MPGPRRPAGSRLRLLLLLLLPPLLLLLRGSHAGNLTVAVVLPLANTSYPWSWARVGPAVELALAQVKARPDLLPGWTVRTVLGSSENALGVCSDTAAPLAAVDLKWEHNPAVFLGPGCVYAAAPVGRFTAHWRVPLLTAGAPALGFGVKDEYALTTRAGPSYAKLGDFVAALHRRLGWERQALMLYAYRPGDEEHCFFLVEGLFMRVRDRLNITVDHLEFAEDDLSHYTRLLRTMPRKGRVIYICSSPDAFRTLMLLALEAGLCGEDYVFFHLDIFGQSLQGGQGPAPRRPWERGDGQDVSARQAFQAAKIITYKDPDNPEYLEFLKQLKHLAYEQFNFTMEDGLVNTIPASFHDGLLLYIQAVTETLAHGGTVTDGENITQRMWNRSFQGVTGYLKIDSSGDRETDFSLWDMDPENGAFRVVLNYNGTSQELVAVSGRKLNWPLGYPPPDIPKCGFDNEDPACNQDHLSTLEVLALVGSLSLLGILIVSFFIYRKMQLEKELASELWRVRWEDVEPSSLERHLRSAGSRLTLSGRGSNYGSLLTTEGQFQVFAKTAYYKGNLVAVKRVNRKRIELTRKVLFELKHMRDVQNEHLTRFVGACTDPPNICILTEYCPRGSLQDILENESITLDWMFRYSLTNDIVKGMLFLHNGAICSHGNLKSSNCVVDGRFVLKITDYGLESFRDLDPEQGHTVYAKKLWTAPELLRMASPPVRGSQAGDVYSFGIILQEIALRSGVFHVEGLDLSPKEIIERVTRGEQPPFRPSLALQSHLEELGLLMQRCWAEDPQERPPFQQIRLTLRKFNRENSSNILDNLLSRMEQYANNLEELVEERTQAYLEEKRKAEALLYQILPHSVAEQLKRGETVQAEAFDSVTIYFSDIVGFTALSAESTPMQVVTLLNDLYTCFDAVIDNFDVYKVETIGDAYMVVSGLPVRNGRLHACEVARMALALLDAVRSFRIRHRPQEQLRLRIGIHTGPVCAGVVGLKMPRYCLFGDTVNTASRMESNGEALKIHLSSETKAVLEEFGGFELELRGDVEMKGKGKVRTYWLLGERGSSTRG

[5] = target: Cytochrome P450 2C9 (Homo sapiens) (UniProt P11712); assay: qHTS Assay for Inhibitors and Substrates of Cytochrome P450 2C9 (AID 883); also: % is scaled to controls: 0 for no effect and ±100 for the full control effect; nearly all actives have a fitted effect of over 60% in size
Sequence of Cytochrome P450 2C9 (Homo sapiens) (P11712 whole entry, looked up): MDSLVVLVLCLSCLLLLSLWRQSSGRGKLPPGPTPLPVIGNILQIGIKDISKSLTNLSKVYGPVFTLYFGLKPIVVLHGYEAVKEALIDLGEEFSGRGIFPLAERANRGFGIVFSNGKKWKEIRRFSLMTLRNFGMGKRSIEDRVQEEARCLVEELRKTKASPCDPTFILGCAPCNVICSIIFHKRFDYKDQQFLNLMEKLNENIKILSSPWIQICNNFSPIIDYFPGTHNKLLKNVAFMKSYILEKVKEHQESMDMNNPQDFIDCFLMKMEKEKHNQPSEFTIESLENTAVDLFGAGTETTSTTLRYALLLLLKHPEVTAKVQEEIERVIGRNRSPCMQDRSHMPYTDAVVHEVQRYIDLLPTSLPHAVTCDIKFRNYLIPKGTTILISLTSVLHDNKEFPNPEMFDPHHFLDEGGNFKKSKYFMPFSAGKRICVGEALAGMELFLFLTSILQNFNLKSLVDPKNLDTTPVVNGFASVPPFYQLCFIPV
Outline: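 CYP2C9 deoxyluciferin hydroxylation, 37C, 60 min with NADPH regeneration; 10nM enzyme, 100uM Luciferin-H (KM). Glo detection reagent stopped reaction; luminescence normalized to sulphaphenazole (57uM) full inhibition.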

[6] = target: Cytochrome P450 3A4 (Homo sapiens) (UniProt P08684); assay: qHTS Assay for Inhibitors and Substrates of Cytochrome P450 3A4 (AID 884); also: series mostly up to about 57 µM; % is scaled to controls: 0 for no effect and ±100 for the full control effect; nearly all actives have a fitted effect of over 50% in size
Sequence of Cytochrome P450 3A4 (Homo sapiens) (P08684 whole entry, looked up): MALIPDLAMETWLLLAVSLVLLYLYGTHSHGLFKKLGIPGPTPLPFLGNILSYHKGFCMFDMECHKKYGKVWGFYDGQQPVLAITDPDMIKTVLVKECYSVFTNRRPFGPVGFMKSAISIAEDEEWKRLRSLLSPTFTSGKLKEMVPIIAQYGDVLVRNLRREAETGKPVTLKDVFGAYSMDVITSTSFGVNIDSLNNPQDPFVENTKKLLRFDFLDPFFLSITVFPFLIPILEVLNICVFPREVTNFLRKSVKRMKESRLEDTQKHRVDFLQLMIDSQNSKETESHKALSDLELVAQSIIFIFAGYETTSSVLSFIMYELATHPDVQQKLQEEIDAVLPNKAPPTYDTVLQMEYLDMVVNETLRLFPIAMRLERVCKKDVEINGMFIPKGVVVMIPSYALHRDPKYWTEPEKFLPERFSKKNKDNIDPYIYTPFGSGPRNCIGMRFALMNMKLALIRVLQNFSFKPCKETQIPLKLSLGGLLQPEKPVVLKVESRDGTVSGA
Outline: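 Luminescent readout of luciferin produced by CYP3A4 (20 nM) dealkylation of Luciferin-PPXE, 25 uM (its KM). NADPH-driven reaction ran 60 min at RT after 10 min compound preincubation; data scaled to 57 uM ketoconazole as 100% inhibition.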

[7] = target: Cytochrome P450 2D6 (Homo sapiens) (UniProt P10635); assay: qHTS Assay for Inhibitors and Substrates of Cytochrome P450 2D6 (AID 891);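 also: luciferin methyl ether substrate demethylated by CYP2D6 with NADPH regeneration; % is scaled to controls: 0 for no effect and ±100 for the full control effect; nearly all actives have a fitted effect of over 60% in size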
Sequence of Cytochrome P450 2D6 (Homo sapiens) (P10635 whole entry, looked up): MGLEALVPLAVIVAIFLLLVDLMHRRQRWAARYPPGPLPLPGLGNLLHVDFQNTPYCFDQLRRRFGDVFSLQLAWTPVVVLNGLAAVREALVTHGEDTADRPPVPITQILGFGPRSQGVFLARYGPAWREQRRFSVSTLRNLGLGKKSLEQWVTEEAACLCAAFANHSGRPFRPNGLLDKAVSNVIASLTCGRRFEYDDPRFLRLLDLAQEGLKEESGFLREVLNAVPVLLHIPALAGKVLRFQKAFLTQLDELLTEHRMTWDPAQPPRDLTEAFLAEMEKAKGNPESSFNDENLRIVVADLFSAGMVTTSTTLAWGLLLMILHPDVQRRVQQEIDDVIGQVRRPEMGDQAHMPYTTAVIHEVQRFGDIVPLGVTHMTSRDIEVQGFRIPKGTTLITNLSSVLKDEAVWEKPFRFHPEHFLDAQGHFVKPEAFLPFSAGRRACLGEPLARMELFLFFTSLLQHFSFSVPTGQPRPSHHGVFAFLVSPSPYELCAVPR
Outline: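 Luminescent read-out of luciferin formed by 5 nM human CYP2D6 demethylating 30 uM Luciferin-ME EGE (Km level) over 60 min at room temperature after NADPH regeneration addition. Data normalized to full inhibition by 1.43 uM quinidine.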

[8] = target: Cytochrome P450 2C19 (Homo sapiens) (UniProt P33261); assay: qHTS Assay for Inhibitors and Substrates of Cytochrome P450 2C19 (AID 899); also: % is scaled to controls: 0 for no effect and ±100 for the full control effect; nearly all actives have a fitted effect of over 60% in size
Sequence of Cytochrome P450 2C19 (Homo sapiens) (P33261 whole entry, looked up): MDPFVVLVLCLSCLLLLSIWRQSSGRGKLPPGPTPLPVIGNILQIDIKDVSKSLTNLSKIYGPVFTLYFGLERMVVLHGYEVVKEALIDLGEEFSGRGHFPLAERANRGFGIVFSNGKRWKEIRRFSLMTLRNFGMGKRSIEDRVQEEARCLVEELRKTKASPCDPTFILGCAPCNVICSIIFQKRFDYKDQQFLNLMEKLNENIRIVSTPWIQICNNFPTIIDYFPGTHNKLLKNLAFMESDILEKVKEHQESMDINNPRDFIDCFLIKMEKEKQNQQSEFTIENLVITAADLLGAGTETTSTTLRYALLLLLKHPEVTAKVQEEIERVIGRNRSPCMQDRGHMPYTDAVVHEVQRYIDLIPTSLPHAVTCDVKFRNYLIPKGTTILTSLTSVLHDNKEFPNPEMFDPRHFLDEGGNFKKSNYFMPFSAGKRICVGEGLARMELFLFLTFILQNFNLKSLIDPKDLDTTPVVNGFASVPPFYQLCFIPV
Outline: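 In 50mM KPO4, the reaction held 5nM enzyme and KM-level (10uM) Luciferin-H EGE; it ran 60 min at 37C after NADPH regeneration and a 10 min compound preincubation. Luminescence values were scaled to 57uM ketoconazole as complete inhibition.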

[9] = qHTS for Inhibitors of Plasmodium falciparum (HB3) proliferation (AID 504318);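 also: 0% = DMSO vehicle and -100% = artemisinin control; nearly all actives have a fitted effect of over 60% in size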
Outline: as §1

CC1(C)OCC([C@H](O)C2=CCCCC2=O)CO1
inactive: Potency [1] | Potency [2] | Potency [3] | Potency [4]

COC(=O)C1=C(C(=O)OC)[C@@H]2N(C)c3ccccc3[C@@]23CCC(=O)N(Cc2cc(OC)c(OC)c(OC)c2)C3=N1
inactive: Potency [1] | Potency [2] | Potency [3] | Potency [4]

Cc1c(O)c(=O)c2ccccc2n1C
inactive: activity change, negative = inhibition [5] 25.8% [at 11.4 µM] | activity change, negative = inhibition [6] 0.317% [at 11.4 µM] | activity change, negative = inhibition [7] 2.15% [at 11.4 µM] | activity, negative = inhibition [8] 73.4% [at 11.4 µM] | Potency [1] | Potency [2] | Potency [9] | Potency [3] | Potency [4]

CC(CCN1CCCc2nc(C)c(C)cc21)=NOC[C@@H](O)[C@H]1O[C@@H]2OC(C)(C)O[C@H]2[C@@H]1O
inactive: Potency [1] | Potency [2] | Potency [3] | Potency [4]

CC(=O)C1=CN(CCc2c[nH]c3ccccc23)C(=O)NC1c1ccccc1 (stereo not drawn)
inactive: Potency [1] | Potency [2] | Potency [9] | Potency [3] | Potency [4]

O=C1Nc2cccc(Br)c2[C@@]12O[C@H](COc1ccccc1)CC1=CCC[C@H]12
inactive: Potency [1] | Potency [2] | Potency [3] | Potency [4]

COCCN1C(=O)N[C@@H](c2ccccc2)[C@H](C(C)=O)[C@H]1C
inactive: Potency [1] | Potency [2] | Potency [9] | Potency [3] | Potency [4]

COC(=O)C1=C2C=C(C)CC(C)N2C(=O)NC1c1ccccc1 (stereo not drawn)
inactive: Potency [1] | Potency [2] | Potency [9] | Potency [3] | Potency [4]

COC(=O)C1C[C@@]23C(=NN=C(SC)C2N(C)c2ccc(OC)cc23)N1C(C)=O (stereo partly drawn)
inactive: Potency [1] | Potency [2] | Potency [9] | Potency [3] | Potency [4]

Cc1cc2c(c(=O)o1)[C@H]1O[C@](CCCCN3C(=O)c4ccccc4C3=O)(Cc3cc(C#N)ccc31)O2
inactive: Potency [1] | Potency [2] | Potency [3] | Potency [4]

CC(=O)OC[C@H]1O[C@H](CCON=C(C)CCN2CCCCc3nc(C)c(C)cc32)C=C[C@H]1OC(C)=O
inactive: Potency [1] | Potency [2] | Potency [9] | Potency [3] | Potency [4]

C=C(Br)CO[C@@H]1C=C[C@@H](c2ccccc2)O[C@@H]1COC
inactive: Potency [1] | Potency [2] | Potency [9] | Potency [3] | Potency [4]

COC1=C[C@H](C(=O)N2CCCC2)[C@H](C)[C@@H](c2ccccc2)CC1=O
inactive: Potency [1] | Potency [2] | Potency [3] | Potency [4]

C[C@H](O)CON1C(=O)c2ccccc2C1=O
inactive: Potency [1] | Potency [2] | Potency [3] | Potency [4]

CCOC(=O)[C@@]1([C@@H](NC(=O)OC)c2ccccc2)CCCC1=O
inactive: Potency [1] | Potency [2] | Potency [9] | Potency [3] | Potency [4]

CC1=C(C)CC(c2ccccc2)C(C(=O)c2ccccc2O)C1 (stereo not drawn)
inactive: activity change, negative = inhibition [5] -27.8% [at 11.4 µM] | activity change, negative = inhibition [6] -21.6% [at 11.4 µM] | activity change, negative = inhibition [7] 6.86% [at 11.4 µM] | activity, negative = inhibition [8] -23.3% [at 11.4 µM] | Potency [1] | Potency [2] | Potency [9] | Potency [3] | Potency [4]

N#Cc1ccc2c(c1)C[C@]1(c3ccsc3)Oc3c(c(=O)oc4ccccc34)[C@H]2O1
inactive: Potency [1] | Potency [2] | Potency [9] | Potency [3] | Potency [4]

COCCN1C(=O)N[C@@H](CCc2ccccc2)[C@H](C(C)=O)[C@H]1C
inactive: Potency [1] | Potency [2] | Potency [9] | Potency [3] | Potency [4]

C=CC[C@@H]1C=CC(ON=CC[C@@H]2C=C[C@@H](OC(C)=O)[C@@H](COC(C)=O)O2)[C@H](CO)O1 (stereo partly drawn)
inactive: Potency [1] | Potency [2] | Potency [9] | Potency [3] | Potency [4]

CC(=O)O[C@H](C(=O)O[C@@H]1C[C@@H](CCC[C@H]2O[C@H](C(=O)OC(C)C)CC[C@@H]2C)O[C@@H](CC#N)C1)c1ccccc1
inactive: Potency [1] | Potency [2] | Potency [3] | Potency [4]

CC1(OC(=O)c2cnc3ccccc3n2)C(=O)C=C2C=C(c3ccc(C#N)cc3)OC=C2C1=O (stereo not drawn)
inactive: Potency [1] | Potency [2] | Potency [9] | Potency [3] | Potency [4]

COC(=O)[C@H](C=C[C@H](C)Cc1cc(Br)cc(OCc2ccccc2)c1OC)OCc1ccccc1
inactive: Potency [1] | Potency [2] | Potency [9] | Potency [3] | Potency [4]

COC(=O)C1=C(C)N(Cc2ccccc2)C(=S)NC1c1ccc(Br)cc1 (stereo not drawn)
inactive: Potency [1] | Potency [2] | Potency [9] | Potency [3] | Potency [4]

COc1ccc2c(c1)O[C@@H](c1cccc(C(F)(F)F)c1)[C@H](OC(=O)NC1CCCC1)C2=O
inactive: Potency [1] | Potency [2] | Potency [3] | Potency [4]

COC[C@@H](OC(C)=O)[C@H]1OCc2ccccc2[C@@H]1C=Cc1ccccc1
inactive: Potency [1] | Potency [2] | Potency [3] | Potency [4]

CC(=O)OC[C@H]1O[C@H](CCON=C[C@@H](C)[C@H](OCc2ccccc2)C(C)C)C=C[C@@H]1OC(C)=O
inactive: Potency [1] | Potency [2] | Potency [9] | Potency [3] | Potency [4]
